Results filed as inconclusive are left out. Entries that show only a call come without a potency. The source made the active and inactive calls. Calls follow the shape of the dose curve; as a rule, active = well fitted activation curve with a large enough effect in the repeat runs; inconclusive = weak or mixed curves; inactive = flat fitted curve, though single readings scatter.
molecular target: Nuclear receptor subfamily 1 group I member 2 (Homo sapiens) (UniProt O75469); experiment: Human pregnane X receptor (PXR) activation by small molecules, qHTS assay (AID 1346985); details: DPX-2 HepG2 CYP3A4-luciferase, 24 h; series mostly up to 38.3 µM; also: nearly all actives have a fitted effect of over 40% in size
How it was run: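 DPX-2 cells (HepG2 co-transfected with a PXR response element and a CYP3A4-promoter luciferase construct) were seeded at 2,000 per well, rested 5 hr at 37C, then exposed to DMSO-dissolved compounds for 24 hr. Activation was read as luciferase luminescence.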
Potency is read from the fitted curve at half-maximal effect.

| Structure (SMILES) | Potency |
| --- | --- |
| Cc1cc(CC(C)CC(C)(C)C)n(O)c(=O)c1 (stereo not drawn) (tested in a mixture with another compound) | 25.1 µM (active) |
| NC[C@@H]1CC[C@@H](N)[C@@H](O[C@H]2[C@H](O)[C@@H](O[C@H]3O[C@H](CO)[C@@H](O)[C@H](N)[C@H]3O)[C@H](N)C[C@@H]2N)O1 | inactive |
| Nc1nc(/C(=C/CC(=O)O)C(=O)N[C@@H]2C(=O)N3C(C(=O)O)=CCS[C@H]23)cs1 | inactive |
| CO/N=C(\C(=O)N[C@@H]1C(=O)N2C(C(=O)O)=C(COC(C)=O)CS[C@H]12)c1csc(N)n1 (stereo in doubt) | inactive |
| CO/N=C(\C(=O)N[C@@H]1C(=O)N2C(C(=O)O)=C(CSc3cnns3)CS[C@H]12)c1csc(N)n1 | inactive |
| NCC[C@H](O)C(=O)N[C@@H]1C[C@H](N)[C@@H](O[C@H]2O[C@H](CN)CC[C@H]2N)[C@H](O)[C@H]1O[C@H]1O[C@H](CO)[C@@H](O)[C@H](N)[C@H]1O | inactive |
| COC1[C@@H](O[C@@H]2O[C@H](C)[C@@H](O[C@H]3C[C@@](C)(O)[C@H](OC(=O)CC(C)C)[C@H](C)O3)[C@H](N(C)C)[C@H]2O)[C@@H](CC=O)C[C@@H](C)[C@@H](O)/C=C/C=C/C[C@@H](C)OC(=O)C[C@H]1OC(C)=O (stereo partly drawn) | inactive |
| NC(=O)[C@@H]1C[C@]2(NC(=O)NC2=O)c2cc(F)ccc2O1 | inactive |
| C[C@@H]1C[C@H]2[C@@H]3C[C@H](F)C4=CC(=O)C=C[C@]4(C)[C@@]3(Cl)[C@@H](O)C[C@]2(C)[C@H]1C(=O)COC(=O)C(C)(C)C | inactive |
| COc1ccc(/C=N/NC(=O)c2ccncc2)c(C(=O)O)c1OC | inactive |
| O=C(O)c1ccc(NC2OC[C@@H](O)[C@H](O)[C@H]2O)cc1 (stereo partly drawn) | inactive |
| CC(C)(C)C(=O)OCC(=O)[C@H]1CC[C@H]2[C@@H]3CCC4=CC(=O)CC[C@]4(C)[C@H]3CC[C@]12C | inactive |
| NC(=O)CC[C@@H]1NC(=O)[C@H](Cc2ccccc2)NC(=O)[C@H](Cc2ccc(O)cc2)NC(=O)[C@@H](N)CSSC[C@@H](C(=O)N2CCC[C@H]2C(=O)N[C@@H](CCCN=C(N)N)C(=O)NCC(N)=O)NC(=O)[C@H](CC(N)=O)NC1=O | inactive |
